This note sets out measurements from PubChem BioAssay AID565 (University of Pittsburgh Molecular Library Screening Center, 2006).

About 1,200 (1.8%) of roughly 65,000 compounds were called active. Rule as the data show it: active = inhibition above about 50%; inactive = the rest. This excerpt belongs to a sample that is enriched for actives.

In the assay the target is Gag-Pol polyprotein (Human immunodeficiency virus type 1 group M subtype B (isolate HXB2)) (UniProt P04585). In words: blockers of HIV-1 RNase H RNA/DNA cleavage – biochemical, fluorescence, primary screen (AID 565). To be noted: RT-RNase H RNA/DNA duplex cleavage, at 10 µM, hits give high values.
One may read the inhibition as the change of the read-out against control, counted positive when it falls. Turning to `CC1CCCN(C(=O)Cn2c(=O)oc3ccccc32)C1` (stereo not drawn), the inhibition was 7.78% (inactive).

Turning to `CC(C)CNC(=O)C1CCCN(S(=O)(=O)c2ccc(-n3cnnn3)cc2)C1` (stereo not drawn), the inhibition was 55.3% (active). As for `COc1ccc(COC(=O)c2n[nH]c3ccccc23)cc1F`, the figure is -42.8% (inactive).

As to `CCOc1ccc(Cn2c(SCCCCC#N)nc3c2c(=O)n(C)c(=O)n3C)cc1OCC`, the inhibition is 29.2% (inactive). As for `Cc1ccc2cccc(O)c2[n+]1[O-]`, the figure is 63.1% (active); as for `Cc1ccc2[nH]c3c(c2c1)CN(C(=O)CN1CCN(c2ccccc2)CC1)CC3`, -8.5% (inactive).

`NC(=O)C1CCN(C2OC(=O)c3ccccc32)CC1` (stereo not drawn): the inhibition was 2.61% (inactive).

As to `Nc1scc(-c2ccncc2)c1Cl`, the inhibition is -13.4% (inactive). As for `CC(=O)c1c(N2CCOCC2)nc(=S)n(-c2cc(C)ccc2C)c1C`, the figure is -1.2% (inactive); as for `Cc1cccc(C(=O)Nc2ccc(CC(=O)O)cc2)c1`, -3.58% (inactive); as for `CCCCC(=O)N1CC2(C)CN(C(=O)CCCC)CC(C)(C1)C2=O`, -4.52% (inactive). For `COc1cc(C2C(C(=O)c3ccc(C)o3)=C(O)C(=O)N2Cc2cccnc2)ccc1O` (stereo not drawn), the inhibition was 5.97% (inactive). As for `CCc1c(C)sc(NC(=O)c2ccc(Br)o2)c1C(=O)OC`, the figure is -67.1% (inactive); as for `c1ccc(Cc2nn3c(Cn4cnc5ccccc54)nnc3s2)cc1`, 82.6% (active). Turning to `Cc1ccc(C(=O)NC2CCN(C(=O)N3CCOCC3)CC2)cc1`, the inhibition is -0.08% (inactive). Take `CN(c1ccccc1)c1ccc(/C=c2\s/c(=C(/C#N)C(=O)C(C)(C)C)n(Cc3ccco3)c2=O)cc1`: the inhibition is 71.8% (active). For `CCCCC(=O)N(c1ccc(OC)cc1)C1C=CS(=O)(=O)C1` (stereo not drawn), the inhibition was -0.43% (inactive).

As to `COCc1cc(C)nc(Nc2cc(C)ccc2C)c1C#N`, the inhibition was -17% (inactive). As to `CCOC(=O)CSc1nnc(CNC(=O)c2cccs2)n1-c1ccccc1`, the inhibition is -126% (inactive). For the compound `Clc1ccc(Cc2nnc(-c3cccs3)o2)cc1`, the inhibition was -42.9% (inactive). For `CCc1nnc(NC(=O)CSc2nnc(COc3ccc(C#N)cc3)n2-c2ccccc2)s1` the value was 60.1% (active); for `CCc1nnc(NC(=O)CSc2nnc(Cc3ccccc3)n2-c2ccc(OC)cc2)s1`, 10.7% (inactive). As for `CCCOC(=O)CC1C(=O)NCCN1Cc1ccc(F)cc1` (stereo not drawn), the figure is 15.5% (inactive); as for `COc1ccc(OC)c2sc(NC(=O)C3COc4ccccc4O3)nc12` (stereo not drawn), 1.92% (inactive); as for `Cc1cccc(NC(=O)CSc2nnc(CCCCCNC(=O)OC(C)(C)C)o2)c1C`, -13.1% (inactive). Turning to `Cc1cc(Nc2ccccc2)n(C(=O)c2ccc(N)cc2)n1`, the inhibition was -17.6% (inactive). For `COc1cc(C(=O)Nc2oc(-c3ccccc3)c(-c3ccccc3)c2C#N)cc(OC)c1OC` the value was 80% (active); for `Cc1cccc(NC(=O)C2CCCN2S(=O)(=O)c2ccc(F)cc2)c1C` (stereo not drawn), -5.03% (inactive); for `CC(C)(C)NC(=O)C(c1ccco1)N(Cc1ccc2c(c1)OCO2)C(=O)Cn1nnc2ccccc21` (stereo not drawn), 9.38% (inactive). As for `CCC(=NC1CC(C)(C)NC(C)(C)C1)C1=C(O)CC(C)(C)CC1=O`, the figure is -6.23% (inactive); as for `CCOc1cc(-c2noc(CCC(=O)N3CCOCC3)n2)ccc1OC`, -9.69% (inactive).

In the case of `COCCNC(=S)c1ccc(OC)cc1`, the inhibition was 88.3% (active). As for `CC(=O)N1CCN(CCN=CC2=C(O)CC(C)(C)CC2=O)CC1`, the figure is -3.55% (inactive); as for `Cc1noc(NS(=O)(=O)c2ccc(N3CC(O)=C(c4ccccc4)C3=N)cc2)c1C`, -3.39% (inactive); as for `O=C(O)CCC(=O)N(Cc1cccs1)Cc1cccs1`, 4.03% (inactive). For `CCCCOC(=O)CNc1nnc(SCC(=O)OCC)[nH]c1=O` the value was 55.9% (active); for `CCOC(=O)N1CCC(NC(=O)c2cnn3ccccc23)CC1`, -4.53% (inactive); for `O=c1c2ccccc2[nH]c(=S)n1CCN1CCC(=C(c2ccc(F)cc2)c2ccc(F)cc2)CC1`, 53.2% (active). Take `O=C(OCc1nnc(-c2ccccc2)o1)c1ccc2c(c1)C(=O)N(CCc1ccccc1)C2=O`: the inhibition is 16.2% (inactive). As for `CCN(CC)CCN1C(=O)C(=O)/C(=C(/O)c2ccc(OC)c(OC)c2)C1c1ccccn1` (stereo not drawn), the figure is 5.17% (inactive). As for `Cc1csc(NC(=O)CN2CCCCCC2)n1`, the inhibition was 7.02% (inactive). For `O=C(NCc1ccccn1)c1ccc2nc(-c3ccco3)c(-c3ccco3)nc2c1` the value was 87.7% (active); for `COC(=O)Cc1nc2ccccc2[nH]1`, -25.6% (inactive). As for `CCOC(=O)c1sc(NC(=O)C(CC)Sc2nccn2C)nc1C` (stereo not drawn), the figure is 7.42% (inactive). Regarding `COC(=O)c1cc(S(=O)(=O)NC2CCN(Cc3ccccc3)CC2)cn1C`, the inhibition was -1.44% (inactive). As for `FC(F)(F)c1nnc2sc(-c3ccco3)nn12`, the figure is -2.16% (inactive); as for `O=C(CN1C(=O)CCC1=O)Nc1ccc(S(=O)(=O)N2CCOCC2)cc1`, -11.6% (inactive); as for `O=C(Nc1ccc(Oc2ccccc2)cc1)c1ccco1`, -7.33% (inactive). Consider `Cc1ccnc(N2CCCC(C(=O)Nc3cc(F)ccc3C)C2)n1` (stereo not drawn), for which the inhibition is 58.3% (active). As for `CCOC(=O)c1ccc(CS(=O)c2ccc(Cl)cc2)o1` (stereo not drawn), the figure is -8.12% (inactive); as for `COCCN(C(=O)CCC(=O)Nc1ccccn1)C(C(=O)NCCC(C)C)c1ccc(OC)cc1` (stereo not drawn), 3.89% (inactive). For `CCOC(=O)c1c(C)c(C(=O)NCCc2ccc(S(N)(=O)=O)cc2)c(C)n1CC` the value was -6.32% (inactive). Regarding `CC(Sc1nncn1C)C(=O)Nc1ccccc1-c1ccccc1` (stereo not drawn), the inhibition is -1.62% (inactive). As for `CCOc1ccccc1/C=c1\sc2nc(-c3ccco3)nn2c1=O`, the figure is 33.7% (inactive); as for `Cc1nc2nc(CSc3nc4ccccc4s3)cc(=O)n2[nH]1`, 4.18% (inactive).

Consider `COc1ccc(N2CCN(C(=O)CSc3nnc4ncccn34)CC2)cc1`, for which the inhibition is 2.76% (inactive). Consider `COc1cccc(-c2nnc(NC(=O)c3ccc(S(=O)(=O)N(CC(C)C)CC(C)C)cc3)o2)c1`, for which the inhibition was 65.7% (active). As for `CCn1c(=N)c(S(=O)(=O)c2ccc(F)cc2)cc2c(=O)n3ccccc3nc21`, the figure is 2.52% (inactive). As for `CCN(CC)c1ccc2cc(C(=O)O)c(=O)oc2c1`, the figure is -8.5% (inactive); as for `Cc1nnc2sc(-c3ccco3)nn12`, 4.12% (inactive). As for `FC(F)(F)c1cc(-c2ccco2)nc(N2CCOCC2)n1`, the figure is -9.98% (inactive); as for `CCOC(=O)Cn1c(SC)nc2sc3c(c2c1=O)CC(C)(C)OC3`, -12.4% (inactive); as for `COc1ccc(N2CCN(CCNC(=O)CCN3C(=O)COc4ccccc43)CC2)cc1`, 7.09% (inactive). Consider `CCCCn1c(SCc2ncc(-c3ccccc3)o2)nc2cc(S(N)(=O)=O)ccc21`, for which the inhibition is -15.2% (inactive). As for `COC(=O)C1=C(C)NC2=C(C(=O)c3ccccc32)C1c1ccc(-c2ccc(C(=O)O)cc2)o1` (stereo not drawn), the figure is 81.9% (active). For `COc1ccc(S(=O)(=O)NC2(C(F)(F)F)N=C3SCCN3C2=O)cc1` (stereo not drawn) the value was -21.6% (inactive); for `O=C(CSc1nnc(Cn2cnc3ccccc32)o1)c1ccccc1`, -18.7% (inactive); for `CCCc1[nH]nc2c1C(C1CC=CCC1)C(C#N)=C(N)O2` (stereo not drawn), -53.6% (inactive). For `COc1ccc(-c2n[nH]c(C)c2-c2ccc(OC)c(OC)c2)c(O)c1` the value was 3.91% (inactive). Turning to `COC(=O)Nc1nc2ccc(Sc3ccccc3)cc2[nH]1`, the inhibition was 82.8% (active). As for `Cn1c(=O)[nH]c(=O)c2c1nc(CN(Cc1ccccc1)Cc1ccccc1)n2CCN1CCOCC1`, the figure is -6.59% (inactive); as for `CCC(CC)C(=O)Nc1cc(C(=O)OC)cc(C(=O)OC)c1`, -9.62% (inactive). As for `O=C(Nn1cc(C(=O)N2CCN(c3ccccc3F)CC2)c2ccccc2c1=O)c1cnccn1`, the figure is -2.41% (inactive); as for `C=C(C)Cn1c(N2CCN(CC)CC2)nc2c1c(=O)[nH]c(=O)n2C`, 10.6% (inactive). With `CCOC(=O)Cc1csc(NC(=O)Nc2ccccc2)n1`, the inhibition is -23.4% (inactive). `c1ccc(CSc2nnc(-c3ccco3)c(-c3ccco3)n2)cc1`: the inhibition is 97% (active). For `COC(=O)C1=C(C)NC(=O)NC1/C=C/c1ccccc1` (stereo not drawn) the value was -63.7% (inactive); for `O=C(NCc1ccccn1)c1cc2ccccc2oc1=O`, -3.63% (inactive); for `CC1Oc2ccccc2N(Cc2cccnc2)C1=O` (stereo not drawn), -1.88% (inactive). For `COC(=O)C1=C(C)OC(N)=C(C#N)C1c1cc(OC)ccc1OC` (stereo not drawn) the value was -6.95% (inactive); for `CCOC(=O)CSC1=C(C#N)C(c2ccco2)C(C(=O)OCc2ccccc2)=C(C)N1` (stereo not drawn), -11.6% (inactive). As for `Cc1cnc(NC(=O)CSc2nnc(-c3ccc(Cl)cc3Cl)n2N)s1`, the figure is 70.1% (active); as for `O=C(NCCC1=CCCCC1)C1CCN(Cc2cnn(-c3ccccc3)c2-n2cccc2)CC1`, -3.34% (inactive); as for `COC(=O)Nc1ccc(S(=O)(=O)N(C)CC(F)(F)C(F)F)cc1`, -4.49% (inactive).

Regarding `CCCc1nnc(NC(=O)c2cc(OC)cc(OC)c2)s1`, the inhibition is 4.61% (inactive). As for `N#Cc1ccc(COC(=O)Cn2nnc(-c3ccccc3)n2)cc1`, the figure is -12.9% (inactive); as for `CCCCCCn1c(SCC(=O)c2ccccc2)nc2c1c(=O)[nH]c(=O)n2C`, 54.7% (active).

With `O=C(CC1Nc2ccccc2NC1=O)Nc1ccccc1` (stereo not drawn), the inhibition is -4.38% (inactive). As for `N#Cc1c(N)sc2c1CCN(C(=O)OCc1ccccc1)C2`, the figure is 52% (active). As for `CCOc1cccc(-n2nnnc2-c2ccc(OC)cc2)c1`, the figure is -27.8% (inactive). For `CCN1CCc2c(C#N)c(NCc3ccccc3)nc(NCCO)c2C1` the value was 10.1% (inactive); for `CC1=C(C(=O)Nc2ccccc2)C(c2cccs2)C(C#N)=C(SCC#N)N1` (stereo not drawn), 55.5% (active). `Cc1nn(-c2ccccc2)c(C)c1C(=O)OCC(=O)NC(=O)NC1CCCCC1`: the inhibition was 7.28% (inactive). For `Cc1noc(C)c1CSc1nc2cc(S(=O)(=O)N3CCOCC3)ccc2o1` the value was 86.2% (active); for `O=c1cc(-c2ccccc2)nc(N2CCCCC2)[nH]1`, -11.7% (inactive); for `Cn1c(=O)[nH]c(=O)c2c1nc(Br)n2CCCCSc1nc2ccccc2o1`, 19.8% (inactive). As for `Cc1nc(C)c(C(=O)Nc2ccc(C)c(F)c2)o1`, the figure is 31.9% (inactive). Consider `CCSc1nc(=S)n(CC)c(C)c1C(C)=O`, for which the inhibition was -6.33% (inactive).
